The values below come from PubChem BioAssay (NCI).

Molecules are shown by their SMILES. “And” between values parts separate entries of the source, which are not always exact repeats. Equal values may be shown once. About 83,000 compounds went through this panel and 20% of them were active in at least one assay; those are over-represented in the sample as a whole.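 Plates (96-well) were seeded with cells, treated with compound at one concentration, and incubated for 48 hours before percent growth was determined.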 A number with no mark means an inactive call. The source made the active and inactive calls. Rule for the calls: active = growth percent below 10; inactive = the rest.

Test systems include MOLT-4 leukemia; SR leukemia; RPMI-8226 leukemia; OVCAR-8 ovarian; OVCAR-5 ovarian; OVCAR-4 ovarian; SK-OV-3 ovarian; IGROV1 ovarian; OVCAR-3 ovarian; HS 578T breast; NCI/ADR-RES ovarian; T-47D breast; BT-549 breast; MDA-MB-435 melanoma; SW-620 colon; MCF7 breast; HCT-116 colon; HCC-2998 colon; KM12 colon.
Common to all, as to test: NCI-60 one-dose screen, 48 h (100 = growth as untreated, 0 = no growth, -100 = all killed)
Holding throughout (conditions): 10 µM unless noted

As to `CC[CH2][Sn]([Cl])([Cl])[CH2]CC.Oc1ccccc1C=NCCN=Cc1ccccc1O`, the growth was 40.2% and 12.6% in the experiment with MOLT-4 leukemia; 24.8% and 21.8% in the experiment on SR leukemia; -24.1% (active) and -10.1% (active) in the experiment on RPMI-8226 leukemia; 87.8% and 72.5% in the experiment on OVCAR-8 ovarian; 97.1% and 84.2% with OVCAR-5 ovarian; 69.6% in the experiment on OVCAR-4 ovarian. The growth with SK-OV-3 ovarian is 109% and 92.2%; in the experiment with IGROV1 ovarian it was 74.1% and 61.9%; in the experiment with OVCAR-3 ovarian, 86.8% and 44.3%; in the experiment on HS 578T breast, 77.7% and 48.6%; in the experiment with NCI/ADR-RES ovarian, 90.7% and 91.1%; in the experiment on T-47D breast, -86.4% (active) and -71% (active). In addition, the growth in the experiment with BT-549 breast is 72.7% and 37.4%; with MDA-MB-435 melanoma it was 71.8% and 50.1%; in the experiment on SW-620 colon, 2.07% (active) and -59.7% (active); with MCF7 breast, 21.9% and 17.1%; in the experiment on HCT-116 colon it was 66.2% and 60.3%; with HCC-2998 colon, 66.5% and 52.5%. Moreover, in the experiment with KM12 colon, the growth is 88.4% and 79.7%.
As for `O=C(Cc1ccccc1)NC(O)C(Cl)(Cl)Cl` (stereo not drawn), the growth is 96.1% in the experiment with MOLT-4 leukemia; 101% in the experiment with SR leukemia; 104% with RPMI-8226 leukemia; 96.1% in the experiment with OVCAR-8 ovarian; 111% in the experiment with OVCAR-5 ovarian; 105% in the experiment on OVCAR-4 ovarian. Besides, the growth is 106% in the experiment on SK-OV-3 ovarian; 115% in the experiment on IGROV1 ovarian; 124% in the experiment on OVCAR-3 ovarian; 124% in the experiment on HS 578T breast; 107% in the experiment with NCI/ADR-RES ovarian; 110% in the experiment on T-47D breast. Besides, the growth with BT-549 breast is 96.8%; in the experiment with MDA-MB-435 melanoma, 109%; in the experiment with SW-620 colon it was 117%; with MCF7 breast it was 93.1%; with HCT-116 colon, 107%; in the experiment with HCC-2998 colon it was 110%. The growth in the experiment with KM12 colon was 119%.
Turning to `C[C@]12CC[C@H]3[C@@H](CC=C4c5nc(-c6ccc(Br)cc6)sc5CC[C@@]43C)[C@@H]1CC[C@@H]2O`, the growth with MOLT-4 leukemia was 89.2%; with SR leukemia, 98.2%; in the experiment on RPMI-8226 leukemia, 54.6%; in the experiment on OVCAR-8 ovarian it was 106%; in the experiment on OVCAR-5 ovarian, 90%; with OVCAR-4 ovarian it was 95.1%. Besides, the growth was 95.1% in the experiment with SK-OV-3 ovarian; 99.1% in the experiment on IGROV1 ovarian; 103% with OVCAR-3 ovarian; 74% with HS 578T breast; 99.5% in the experiment on NCI/ADR-RES ovarian; 92.6% with T-47D breast. Further, the growth was 82.8% with BT-549 breast; 96.1% in the experiment on MDA-MB-435 melanoma; 108% in the experiment with SW-620 colon; 87.2% with MCF7 breast; 84.9% in the experiment on HCT-116 colon; 110% in the experiment with HCC-2998 colon. The growth in the experiment with KM12 colon is 102%.
Turning to `COc1cc(-c2ccc(N)c(OC)c2)ccc1N`, the growth with MOLT-4 leukemia was 173%; with SR leukemia, 143%; in the experiment with RPMI-8226 leukemia it was 96.5%; with OVCAR-8 ovarian, 114%; with OVCAR-5 ovarian it was 94.4%; in the experiment with OVCAR-4 ovarian, 104%. For the same compound, the growth in the experiment with SK-OV-3 ovarian is 105%; with IGROV1 ovarian, 120%; in the experiment on OVCAR-3 ovarian, 104%; in the experiment on HS 578T breast, 105%; in the experiment with NCI/ADR-RES ovarian, 105%; in the experiment on T-47D breast it was 96.4%. Also, the growth with BT-549 breast is 95.6%; in the experiment on MDA-MB-435 melanoma, 107%; in the experiment on SW-620 colon, 100%; in the experiment on MCF7 breast it was 99.8%; in the experiment on HCT-116 colon, 112%; in the experiment on HCC-2998 colon, 124%. Besides, the growth with KM12 colon is 101%.
Regarding `CCOC(=O)C1C(C=C(C)C)C1(C)C` (stereo not drawn), the growth was 85.1% in the experiment on MOLT-4 leukemia; 99.7% in the experiment on SR leukemia; 96.9% in the experiment on RPMI-8226 leukemia; 99.6% with OVCAR-8 ovarian; 80.5% with OVCAR-5 ovarian; 116% with OVCAR-4 ovarian. For the same compound, the growth with SK-OV-3 ovarian was 105%; in the experiment with IGROV1 ovarian it was 120%; in the experiment with OVCAR-3 ovarian it was 103%; in the experiment on HS 578T breast it was 115%; in the experiment with NCI/ADR-RES ovarian it was 99.1%; in the experiment with T-47D breast, 115%. The growth in the experiment with BT-549 breast is 104%; in the experiment with MDA-MB-435 melanoma, 102%; with SW-620 colon, 89.3%; in the experiment on MCF7 breast it was 112%; with HCT-116 colon, 108%; in the experiment with HCC-2998 colon, 96%. Further, the growth with KM12 colon was 94.5%.
As to `O=S(=O)(F)c1cccc(Cl)c1C[P+](c1ccccc1)(c1ccccc1)c1ccccc1`, the growth in the experiment on MOLT-4 leukemia is 112%; in the experiment with SR leukemia, 95.3%; with RPMI-8226 leukemia, 74.1%; with OVCAR-8 ovarian, 84.3%; with OVCAR-5 ovarian, 94.8%; with OVCAR-4 ovarian, 90.2%. The growth was 89.2% in the experiment with SK-OV-3 ovarian; 85.4% with IGROV1 ovarian; 96.5% with OVCAR-3 ovarian; 103% in the experiment on HS 578T breast; 109% in the experiment on NCI/ADR-RES ovarian; 91.9% in the experiment with T-47D breast. In addition, the growth with BT-549 breast is 106%; in the experiment on MDA-MB-435 melanoma it was 84.4%; in the experiment on SW-620 colon, 100%; with MCF7 breast, 103%; with HCT-116 colon, 92.4%; in the experiment with HCC-2998 colon it was 99.4%. The growth with KM12 colon was 102%.
Turning to `O=c1c2ccccc2nc(-c2ccccc2Cl)n1-c1nnc(C(F)(F)F)s1`, the growth is 3.92% (active) with MOLT-4 leukemia; -6.69% (active) in the experiment on SR leukemia; 0.839% (active) in the experiment on RPMI-8226 leukemia; 32.7% in the experiment on OVCAR-8 ovarian; 78.2% in the experiment with OVCAR-5 ovarian; 37.5% in the experiment on OVCAR-4 ovarian. Also, the growth with SK-OV-3 ovarian is 25.7%; in the experiment with IGROV1 ovarian, 37.6%; in the experiment with OVCAR-3 ovarian, 18.7%; with HS 578T breast, 26.7%; in the experiment with NCI/ADR-RES ovarian, 11.6%; in the experiment on T-47D breast, 43.5%. The growth in the experiment on BT-549 breast is 22.3%; with MDA-MB-435 melanoma it was 57.8%; in the experiment on SW-620 colon, 37.5%; in the experiment on MCF7 breast, 21.4%; with HCT-116 colon, 16.8%; with HCC-2998 colon, 17.6%. For the same compound, the growth in the experiment with KM12 colon is 29.1%.
